The source of these data is PubChem BioAssay AID2315 (National Center for Advancing Translational Sciences (NCATS), 2010).

Each structure is given as a SMILES string. The whole screen tested about 290,000 compounds, of which about 27,000 (9.3%) were called active. No stated cut-off is given here; in the data, active means inhibition mostly above about 28% (no sharp cut-off); inactive means mostly below about 43%. Shown is part of a subset that was picked to be rich in actives.

This assay can be described thus: A qHTS for Small Molecule Inhibitors of Shiga Toxin. Further: 0% is about no effect. As to conditions: Vero cells, Shiga toxin protein synthesis inhibition reporter; at 38.7 µM, hits give high values. (In general: Quantitative high-throughput screening tests each substance at several concentrations.)
As usually defined, the inhibition is the change of the read-out against control, counted positive when it falls. Regarding `NC(=O)COc1ccc(C23CC4CC(CC(C4)C2)C3)cc1`, the inhibition is 58.8% (active). Then `CCOc1ccccc1NC(=O)CCS(=O)(=O)c1cccc2nsnc12`, with -10.2% (inactive). Then `Cc1ccc(NC(=O)CC(=O)Nc2ccc(C)cc2)cc1`, with -2.71% (inactive); and `CC1=CC2=NC(=O)/C(=C/c3coc4ccccc4c3=O)C(=N)N2O1`, with 11.7% (inactive); and `Cc1cc(C)c(S(=O)(=O)c2ccc(F)cc2C)c(=O)[nH]1`, with 3.7% (inactive). Then `Cc1ccc(N2CC(C(=O)Nc3ccc(S(=O)(=O)N4CCCC4)cc3)CC2=O)cc1C` (stereo not given), with -5.32% (inactive); and `COc1ccc(/C(C)=N\NC(=O)c2ccc(-c3ccccc3)cc2)c(F)c1`, with 2.19% (inactive); and `O=C1OC(/C=C/c2ccccc2)=NC/1=C/c1ccco1`, with -7.2% (inactive).

For `CN(C)CCCNC(=S)N1CCN(c2nc(-c3ccccc3)cs2)CC1`, the inhibition is 23.7% (inactive). Then `O=C(Nc1ccc(Br)cn1)c1ccc([N+](=O)[O-])o1`, with 50.9% (active); and `COc1ccc(N2C(=O)NC(NS(=O)(=O)c3ccc(Cl)cc3)(C(F)(F)F)C2=O)cc1` (stereo not given), with -3.26% (inactive); and `Cc1c(S(=O)(=O)NC(C)c2ccccc2)c(=O)n(C)c(=O)n1C` (stereo not given), with -36.1% (inactive). Then `Cc1ccc(C(=O)N/C(=C\c2ccc(F)cc2)C(=O)NCCN2CCOCC2)cc1`, with -6.91% (inactive); and `O=C(Nc1ccccc1)Nc1ccc(C(F)(F)F)cn1`, with 53% (active).

In the case of `Cc1ccc2c(c1)c1ncnc(N3CCc4ccccc4C3)c1n2C`, the inhibition was 61.5% (active). Then `O=C(NCc1ccco1)/C(=C/c1ccco1)NC(=O)c1ccccc1`, with -2.21% (inactive).

With `COc1ccc(OC)c(CNC(=O)Cn2nc(C)c3c(C)n(-c4ccc(C)cc4)nc3c2=O)c1`, the inhibition was 26.2% (inactive). Then `CN(c1ccc(C(=O)NCCC2=CCCCC2)cc1)S(C)(=O)=O`, with 89.4% (active); and `COc1ccccc1-c1noc(CSc2nc(C)cc(=O)[nH]2)n1`, with -3.44% (inactive). Then `CC1CN(C(=S)Nc2cccc(F)c2)CC(C)O1` (stereo not given), with -2.89% (inactive). Then `CN(C(=O)CSc1nncc2ccccc12)C1CCCCC1`, with 69.8% (active).

In the case of `O=C(Nc1ccc(OCC(=O)N2CCOCC2)cc1)c1cc(F)c(F)cc1Cl`, the inhibition was 24.7% (inactive). For the molecule `N#Cc1ccc(-c2ccc(F)cc2)nc1Sc1ccccc1`, the inhibition is -10% (inactive). Then `Oc1cccc2ccc(/C=C/c3ccc(Br)s3)nc12`, with 112% (active); and `Cn1nccc1C(=O)N1CCCC(C(=O)c2ccc(Oc3ccccc3)cc2)C1` (stereo not given), with -15.3% (inactive). Then `Cc1ccc(-c2nnc(-c3ccc(NC(=O)c4cccs4)cc3)o2)cc1`, with -3.6% (inactive). Then `COc1ccc(CCNc2nc3ccc(C)cc3n3cnnc23)cc1OC`, with 4.18% (inactive); and `O=C(Cc1ccc(Cl)cc1)NC1CCS(=O)(=O)C1` (stereo not given), with 1.56% (inactive).

Consider `O=C(Nc1ccc(F)cc1)c1cccnc1N1CCOCC1`, for which the inhibition is 28.6% (inactive). Then `CC(=O)c1cccc(NC(=O)C2CCN(C(=O)c3ccccc3Cl)CC2)c1`, with -18.7% (inactive); and `COc1ccc(CN(C)C(=O)Cc2ccsc2)c(OC)c1OC`, with -10.3% (inactive); and `Cn1cncc1COC(=O)c1ccc(Cl)cc1`, with 0.74% (inactive).

Turning to `CC1CCCCC1NC(=O)c1cn(C)c2ccc(S(=O)(=O)N3CCOCC3)cc2c1=O` (stereo not given), the inhibition was -15.7% (inactive).

For the molecule `CC(C)(C)NC(=O)Cn1cnc([N+](=O)[O-])n1`, the inhibition was -6.78% (inactive). Then `CCN(C(=O)CN1C(=O)/C(=C/c2ccc(F)cc2)SC1=S)C1CCS(=O)(=O)C1` (stereo not given), with -8.73% (inactive). Then `Cc1cc2cc(CNC(=O)c3cccs3)ccc2[nH]1`, with 21.3% (active).

For `CN(CC(=O)Nc1c(Cl)cccc1Cl)C(=O)CNC(=O)C1CCCCC1`, the inhibition is 8.74% (inactive).

Consider `CCCNC(=O)CCc1c(C)nc2c(c(C)nn2-c2ccc(C)cc2)c1C`, for which the inhibition was -2.23% (inactive). Then `CC1CCCCN1C(=O)Cn1c(=O)oc2cc(S(=O)(=O)N3CCCCC3)ccc21` (stereo not given), with 12.7% (inactive); and `O=S(=O)(Cc1noc(-c2ccc(OC(F)(F)F)cc2)n1)c1ccc(F)cc1`, with 60.4% (inactive). Then `COc1cc(/C=N/Nc2nn3cnnc3c3ccccc23)cc(OC)c1OC`, with 18.6% (inactive). Consider `CC1CCCCN1C(=O)CCS(=O)(=O)Cc1ccccc1` (stereo not given), for which the inhibition is 24.6% (inactive). Then `O=C(COC(=O)c1ccc(Cl)nc1)NCc1cccs1`, with -3.54% (inactive); and `Cc1cccc(NC(=O)c2ccc3nsnc3c2)c1C`, with 80% (active); and `O=C1CS(=O)CN1c1ccc(Oc2ccccc2)cc1` (stereo not given), with -11.4% (inactive). With `COc1ccc(CCNC(=O)c2nnc(CS(=O)(=O)c3ccccc3)o2)cc1OC`, the inhibition was 5.82% (inactive).

`C/C(=N\NC(=O)c1ccoc1C)c1ccccc1O`: the inhibition was 104% (active).

Regarding `COC(=O)[C@@H](Cc1ccccc1)NC(=O)NCCc1ccccc1`, the inhibition was 15.6% (inactive). Then `CC(=O)Nc1ccc(S(=O)(=O)N2N=NC3C2C2CC4C3(CN(C(=O)OC(C)(C)C)S4(=O)=O)O2)cc1` (stereo not given), with 19.4% (inactive).

`Cc1c(C(=O)N2CC(C)OC(C)C2)sc2nc(-c3ccccc3)cn12` (stereo not given): the inhibition was 64.7% (active). Then `CCc1ccc(CNC(=O)C2CCN(c3nnc(C)c4c(C)n(-c5ccc(C)cc5)nc34)CC2)cc1`, with -5.47% (inactive); and `O=C(Cn1c(COc2ccccc2)nc2ccccc21)Nc1cc(Cl)c(Cl)cc1Cl`, with 3.93% (inactive); and `O=C(c1cn2ccccc2n1)N1CCc2c([nH]c3ccccc23)C1c1ccccn1` (stereo not given), with 13.1% (inactive). Then `CCCNC(=S)N1CCC(NC(=O)c2ccc(OC)cc2)CC1`, with 10.3% (inactive); and `O=C(CNC(=O)C(c1ccccc1)c1ccccc1)N/N=C\c1ccc2c(c1)OCO2`, with 66.2% (active); and `COc1ccc(OCC(O)CN(C)C(=O)C(C)Oc2ccccc2)cc1` (stereo not given), with -1.44% (inactive).

In the case of `COc1cccc(-c2nc(CS(=O)CC(=O)NCc3ccc(F)cc3)c(C)o2)c1` (stereo not given), the inhibition is -9.69% (inactive). Then `CC(C)CNS(=O)(=O)c1ccc(OCC(=O)Nc2ccc3c(c2)OCO3)c(Cl)c1`, with -2.63% (inactive); and `Cc1cccc(NC(=O)c2cc([N+](=O)[O-])ccc2N2CCN(C)CC2)c1`, with 1.74% (inactive); and `O=C(Nc1ccc(Br)cn1)c1ccc([N+](=O)[O-])cc1Cl`, with 119% (active). In the case of `Nc1ccc(-c2nnc(-c3ccc(-c4ccccc4)cc3)o2)cc1`, the inhibition was 63.4% (active). `Cc1ccc2[nH]c(=O)c(CN(C)S(=O)(=O)c3cccc4nonc34)cc2c1`: the inhibition is -4.87% (inactive). Then `CC(C)(C)c1ccc(C(=O)NCCC(=O)NCc2ccco2)cc1`, with 6.3% (inactive). Then `CCC(C(=O)OC)n1cnc2scc(-c3ccc(C)cc3)c2c1=O` (stereo not given), with -4.36% (inactive); and `Cc1ccn2c(=O)c(C(=O)NCCC3=CCCCC3)c(O)nc2c1`, with 0.166% (inactive); and `O=C(O)c1ccc2c(c1)C(=O)N(c1ccc(/C=C/C(=O)c3ccccc3)cc1)C2=O`, with 70.9% (active). Regarding `CN(C(=O)c1cccc(OC2CCN(S(=O)(=O)N(C)C)CC2)c1)C1CCOC1` (stereo not given), the inhibition was 21.6% (inactive).

Regarding `COc1ccc(CN2C(=O)C(C)S/C2=N/N=C/c2ccco2)cc1` (stereo not given), the inhibition is 137% (active). Then `NC(=O)C1CCN(CC(O)CSc2ccc(F)cc2)CC1` (stereo not given), with 2.41% (inactive); and `Brc1ccccc1/C=N/Nc1nc2ccccc2o1`, with 68.5% (active). Then `COc1ccc(S(=O)(=O)N(CC(=O)N/N=C/c2ccc(C(=O)O)cc2)Cc2ccccc2)cc1OC`, with 1.95% (inactive); and `COc1ccc(NC(=O)N2CCC(Cc3ccccc3)CC2)cc1`, with 35.2% (inactive).

`CCn1cc(CN2CCC(n3nccc3NC(=O)CCCc3ccccc3)CC2)c(C)n1`: the inhibition was -4.01% (inactive). Then `Cc1ccccc1Nc1nc(-c2cccnc2)cs1`, with 76.4% (active); and `CC(C)(C)n1nnnc1C(c1ccccc1F)N1CCN(C(=O)c2ccco2)CC1` (stereo not given), with 2.73% (inactive).
